Measurements reported in PubChem BioAssay AID1159580 (chemical genetic matrix, 2015).
Several values for one entry are separate records, joined by “and”; a condition that tells them apart may be missing. Equal values may be shown once. Screen size: about 5,500 compounds; about 2,000 (36%) were called active. Another 18% or so got no clear call; they are omitted. Rule as the data show it: active = normalized growth mostly below about 0.91 (no sharp cut-off); inconclusive = no clear call, values can overlap the other calls; inactive = mostly above about 0.92. Some of the results follow.

Experiment: chemical genetic growth profiling, strain panel (AID 1159580);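 also: tested at 20 µM; growth read once vehicle control cultures reached saturation at 30 °C; 1 = growth at the plate median or of vehicle wells; lower values mean less growth of the strain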
Settings: growth OD

Measured: normalized growth

O=C(C1CCCCC1)N1CC(=O)N2CCc3ccccc3C2C1 (centres undefined)
inactive: S. cerevisiae deletion strains, locus YJR075W, strain HOC1, active compounds read low 1 | S. cerevisiae deletion strains, locus YKL009W, strain mrt4, active compounds read low 1.02 | S. cerevisiae deletion strains, locus YKL068W, active compounds read low 1 | S. cerevisiae deletion strains, locus YKL085W, strain MDH1 (second series), active compounds read low 1.01 | S. cerevisiae deletion strains, locus YKL085W, strain MDH1, active compounds read low 1.01 | S. cerevisiae deletion strains, locus YKL160W, strain elf1, active compounds read low 1.01 | S. cerevisiae deletion strains, locus YKL190W, strain CNB1, active compounds read low 1 | S. cerevisiae deletion strains, locus YKR001C, strain vps1, active compounds read low 1.01 | S. cerevisiae deletion strains, locus YKR026C, strain gcn3, active compounds read low 1.01 | S. cerevisiae deletion strains, locus YKR091W, strain srl3, active compounds read low 1.01 | S. cerevisiae deletion strains, locus YLL001W, strain dnm1, active compounds read low 1.06 | S. cerevisiae deletion strains, locus YLL026W, active compounds read low 1.01 | S. cerevisiae deletion strains, locus YLL041C, strain sdh2, active compounds read low 0.995 | S. cerevisiae deletion strains, locus YLR027C, strain aat2, active compounds read low 0.984 | S. cerevisiae deletion strains, locus YLR039C, strain RIC1, active compounds read low 1.01 | S. cerevisiae deletion strains, locus YLR058C, strain SHM2, active compounds read low 1 | S. cerevisiae deletion strains, locus YLR102C, strain apc9, active compounds read low 1.01 | S. cerevisiae deletion strains, locus YLR113W, strain HOG1, active compounds read low 1.01 | S. cerevisiae deletion strains, locus YLR221C, strain rsa3, active compounds read low 1.03 | S. cerevisiae deletion strains, locus YLR258W, strain gsy2, active compounds read low 1.03 | S. cerevisiae deletion strains, locus YLR262C, strain YPT6 (second series), active compounds read low 1.04 | S. cerevisiae deletion strains, locus YLR262C, strain YPT6, active compounds read low 1.02 | S. cerevisiae deletion strains, locus YLR268W, strain sec22, active compounds read low 1.03 | S. cerevisiae deletion strains, locus YLR320W, strain mms22, active compounds read low 1.02 | S. cerevisiae deletion strains, locus YLR330W, strain CHS5, active compounds read low 1.01 | S. cerevisiae deletion strains, locus YLR342W, strain FKS1 (second series), active compounds read low 1.01 | S. cerevisiae deletion strains, locus YLR342W, strain FKS1, active compounds read low 1.01 | S. cerevisiae deletion strains, locus YLR357W, strain rsc2, active compounds read low 0.998 | S. cerevisiae deletion strains, locus YLR370C, strain arc18, active compounds read low 1.02 | S. cerevisiae deletion strains, locus YLR371W, strain rom2, active compounds read low 1.01 | S. cerevisiae deletion strains, locus YLR384C, strain iki3, active compounds read low 1.01 | S. cerevisiae deletion strains, locus YLR418C, strain cdc73, active compounds read low 1.01 | S. cerevisiae deletion strains, locus YML016C, strain PPZ1, active compounds read low 0.999 | S. cerevisiae deletion strains, locus YML032C, strain rad52, active compounds read low 1.01 | S. cerevisiae deletion strains, locus YML120C, strain ndi1, active compounds read low 1.04 | S. cerevisiae deletion strains, locus YML124C, strain tub3, active compounds read low 1 | S. cerevisiae deletion strains, locus YMR058W, strain fet3, active compounds read low 1 | S. cerevisiae deletion strains, locus YMR078C, strain ctf18, active compounds read low 0.997 | S. cerevisiae deletion strains, locus YMR125W, strain sto1, active compounds read low 1.02 | S. cerevisiae deletion strains, locus YMR129W, active compounds read low 1.01 | S. cerevisiae deletion strains, locus YMR205C, strain PFK2, active compounds read low 1.02 | S. cerevisiae deletion strains, locus YMR223W, strain ubp8, active compounds read low 0.987 | S. cerevisiae deletion strains, locus YMR231W, strain pep5, active compounds read low 1 | S. cerevisiae deletion strains, locus YMR263W, strain SAP30, active compounds read low 1 | S. cerevisiae deletion strains, locus YMR307W, strain GAS1, active compounds read low 1 and 0.995 | S. cerevisiae deletion strains, locus YNL067W, strain RPL9B, active compounds read low 1 | S. cerevisiae deletion strains, locus YNL071W, strain lat1, active compounds read low 0.996 | S. cerevisiae deletion strains, locus YNL153C, strain GIM3, active compounds read low 1.03 | S. cerevisiae deletion strains, locus YNL175C, strain NOP13, active compounds read low 1.01 | S. cerevisiae deletion strains, locus YNL183C, strain NPR1, active compounds read low 0.96 | S. cerevisiae deletion strains, locus YNL197C, strain WHI3, active compounds read low 1.01 | S. cerevisiae deletion strains, locus YNL209W, strain ssb2, active compounds read low 1 | S. cerevisiae deletion strains, locus YNL224C, strain SQS1, active compounds read low 1.02 | S. cerevisiae deletion strains, locus YNL233W, strain BNI4, active compounds read low 0.995 | S. cerevisiae deletion strains, locus YNL248C, strain rpa49, active compounds read low 0.893 | S. cerevisiae deletion strains, locus YNL250W, strain rad50, active compounds read low 1.01 | S. cerevisiae deletion strains, locus YNL271C, strain bni1, active compounds read low 1 | S. cerevisiae deletion strains, locus YNL298W, strain CLA4, active compounds read low 1.01 | S. cerevisiae deletion strains, locus YNL307C, strain MCK1, active compounds read low 1.02 | S. cerevisiae deletion strains, locus YNL322C, strain KRE1 (second series), active compounds read low 1.02 | S. cerevisiae deletion strains, locus YNL322C, strain KRE1, active compounds read low 1 and 1.01 | S. cerevisiae deletion strains, locus YNR049C, strain mso1, active compounds read low 1 | S. cerevisiae deletion strains, locus YNR052C, strain pop2, active compounds read low 1.01 | S. cerevisiae deletion strains, locus YOL006C, strain TOP1, active compounds read low 0.912 | S. cerevisiae deletion strains, locus YOL012C, strain htz1 0.872 | S. cerevisiae deletion strains, locus YOL147C, strain pex11, active compounds read low 1.01 | S. cerevisiae deletion strains, locus YOR001W, strain rrp6, active compounds read low 0.971 | S. cerevisiae deletion strains, locus YOR061W, strain CKA2, active compounds read low 1 | S. cerevisiae deletion strains, locus YOR069W, strain VPS5, active compounds read low 1 | S. cerevisiae deletion strains, locus YOR070C, strain gyp1, active compounds read low 1 | S. cerevisiae deletion strains, locus YOR080W, strain dia2, active compounds read low 1.01 | S. cerevisiae deletion strains, locus YOR083W, strain WHI5 (second series), active compounds read low 1.01 | S. cerevisiae deletion strains, locus YOR083W, strain WHI5, active compounds read low 1.03 | S. cerevisiae deletion strains, locus YOR106W, strain vam3, active compounds read low 1.01 | S. cerevisiae deletion strains, locus YOR136W, strain idh2, active compounds read low 1.01 | S. cerevisiae deletion strains, locus YOR144C, strain elg1, active compounds read low 1.01 | S. cerevisiae deletion strains, locus YOR184W, strain ser1, active compounds read low 1 | S. cerevisiae deletion strains, locus YOR231W, strain MKK1, active compounds read low 1 | S. cerevisiae deletion strains, locus YOR265W, strain rbl2, active compounds read low 1 | S. cerevisiae deletion strains, locus YOR270C, strain vph1, active compounds read low 0.955 | S. cerevisiae deletion strains, locus YOR290C, strain snf2, active compounds read low 1.02 | S. cerevisiae deletion strains, locus YOR316C, strain cot1, active compounds read low 1 | S. cerevisiae deletion strains, locus YPL051W, strain arl3, active compounds read low 0.988 | S. cerevisiae deletion strains, locus YPL078C, strain atp4, active compounds read low 0.974 | S. cerevisiae deletion strains, locus YPL106C, strain sse1, active compounds read low 1.04 | S. cerevisiae deletion strains, locus YPL240C, strain hsp82, active compounds read low 0.998 | S. cerevisiae deletion strains, locus YPL241C, strain CIN2, active compounds read low 1 | S. cerevisiae deletion strains, locus YPL256C, strain CLN2, active compounds read low 0.965 | S. cerevisiae deletion strains, locus YPR119W, strain clb2, active compounds read low 1 | S. cerevisiae deletion strains, locus YPR141C, strain kar3, active compounds read low 1.01 | S. cerevisiae deletion strains, locus YPR163C, strain tif3, active compounds read low 1.02 | S. cerevisiae deletion strains, locus YPR167C, strain met16, active compounds read low 1.02 | S. cerevisiae deletion strains, strain wtn01, active compounds read low 1.02 | S. cerevisiae strains, strain wild type, active compounds read low 0.999
